Results reported in the antibiotic and cytotoxicity screens of Wong et al. (2023).
The campaign covered roughly 39,000 compounds. About 3,300 (8.5%) were called active. This excerpt belongs to a sample that is enriched for actives.

Each molecule was assayed on HepG2 (assay: cytotoxicity call (relative viability < 0.9)). Details: 10 µM.

| SMILES | cytotoxicity call |
| --- | --- |
| C[C@@H]1CN([C@@H](C)CO)C(=O)Cc2cc(NC(=O)Nc3ccc(C(F)(F)F)cc3)ccc2O[C@H]1CN(C)Cc1ccncc1 | inactive |
| O=C(C[C@@H]1CC[C@H]2[C@@H](COC[C@@H](O)CN2S(=O)(=O)c2cccc(Cl)c2)O1)NCc1ccc2c(c1)OCO2 | inactive |
| O=C(C[C@H]1C[C@@H]2c3cc(NC(=O)c4ccc5c(c4)OCO5)ccc3O[C@@H]2[C@H](CO)O1)NCc1ccc(Oc2ccccc2)cc1 | inactive |
| O=C(CCCCCNC(=O)OCCCCO[C@@H]1C[C@H](c2ccc(Br)cc2)C=C(C(=O)N2CCN(Cc3ccccc3)CC2)O1)NO | inactive |
| NC(=O)NCC#Cc1ccc2c(c1)[C@]1(C(=O)N2)[C@H](C(=O)N2CCCCCCC2)[C@H]2C(=O)O[C@H](c3ccccc3)[C@H](c3ccccc3)N2[C@@H]1c1ccccc1OCCO | inactive |
| C[C@@H]1CCCCO[C@H](CN(C)CC2CC2)[C@@H](C)CN([C@H](C)CO)C(=O)c2cc(NC(=O)Nc3ccccc3)ccc2O1 | inactive |
| COc1ccc(S(=O)(=O)Nc2ccc3c(c2)C(=O)N([C@H](C)CO)C[C@H](C)[C@H](CN(C)Cc2ccc(C(F)(F)F)cc2)OCCCC[C@@H](C)O3)cc1 | active |
| Cc1cc(C(=O)Nc2cccc3c2O[C@H](CN(C)S(=O)(=O)c2ccc(F)cc2)[C@@H](C)CN([C@@H](C)CO)C3=O)n(C)n1 | inactive |
| Cc1ccc(S(=O)(=O)N(C)C[C@H]2Oc3c(NC(=O)c4ccncc4)cccc3C(=O)N([C@@H](C)CO)C[C@@H]2C)cc1 | inactive |
| COc1cccc(S(=O)(=O)Nc2ccc3c(c2)[C@H]2C[C@H](CC(=O)NC4CCCCC4)O[C@@H](CO)[C@H]2O3)c1 | inactive |
| Cc1ccc(S(=O)(=O)Nc2ccc3c(c2)C(=O)N([C@H](C)CO)C[C@@H](C)[C@@H](CN(C)S(=O)(=O)c2ccc(C)cc2)OCCCC[C@@H](C)O3)cc1 | inactive |
| C[C@H]1CN([C@@H](C)CO)C(=O)c2cccc(NS(=O)(=O)c3cccs3)c2O[C@@H]1CN(C)CC1CC1 | inactive |
| C[C@H]1CCCCO[C@@H](CN(C)CC2CCCCC2)[C@@H](C)CN([C@@H](C)CO)C(=O)c2cc(NC(=O)Cc3ccccc3)ccc2O1 | active |
| [O-][n+]1onc2c1CCc1c-2nn(-c2ccccc2)[n+]1[O-] | inactive |
| COc1ccc(S(=O)(=O)Nc2ccc3c(c2)C(=O)N([C@H](C)CO)C[C@@H](C)[C@@H](CN(C)C(=O)Nc2ccccc2)OCCCC[C@@H](C)O3)cc1 | inactive |
| C[C@@H]1CCCCO[C@@H](CN(C)C(=O)c2ccccc2)[C@H](C)CN([C@@H](C)CO)C(=O)c2cc(NC(=O)c3ccccc3)ccc2O1 | inactive |
| Cc1ccc(S(=O)(=O)N(C)C[C@H]2Oc3ccc(NC(=O)CCCN(C)C)cc3C(=O)N([C@H](C)CO)C[C@H]2C)cc1 | inactive |
| C[C@H](CO)N1C[C@H](C)[C@@H](CN(C)C(=O)C2CCCCC2)OCCCC[C@H](C)Oc2ccc(NC(=O)CCC(F)(F)F)cc2C1=O | inactive |

| SMILES | cytotoxicity call |
| --- | --- |
| Cc1noc(C)c1S(=O)(=O)Nc1ccc2c(c1)C(=O)N([C@H](C)CO)C[C@H](C)[C@H](CN(C)C(=O)Nc1ccc(F)cc1)OCCCC[C@H](C)O2 | inactive |
| O=C1N[C@@H](Cc2c[nH]c3ccccc23)COC(=O)[C@@H](Cc2ccc(F)cc2)CCC=CC[C@H]1CC(=O)N(CCO)Cc1ccccc1 | inactive |
| C[C@@H]1CN([C@@H](C)CO)C(=O)c2ccccc2-c2ccccc2CO[C@@H]1CN(C)C(=O)Nc1cccc(Cl)c1Cl | inactive |
| C[C@H]1CCCCO[C@H](CN(C)C(=O)NC2CCCCC2)[C@@H](C)CN([C@@H](C)CO)C(=O)c2cc(NC(=O)C3CCCCC3)ccc2O1 | inactive |
| Cc1ccc(S(=O)(=O)Nc2ccc3c(c2)C(=O)N([C@@H](C)CO)C[C@@H](C)[C@H](CN(C)Cc2ccc(Cl)c(Cl)c2)O3)cc1 | inactive |
| COc1ccc(CN(C)C[C@@H]2OCCCC[C@H](C)Oc3ccc(NC(=O)Nc4ccc(C(F)(F)F)cc4)cc3C(=O)N([C@H](C)CO)C[C@@H]2C)cc1 | active |
| C[C@@H]1CCCCO[C@@H](CN(C)C(=O)Nc2cccc3ccccc23)[C@H](C)CN([C@@H](C)CO)C(=O)c2cc(NC(=O)Nc3cccc4ccccc34)ccc2O1 | active |
| C[C@@H]1CCCCO[C@H](CN(C)Cc2ccccc2)[C@H](C)CN([C@H](C)CO)C(=O)c2cc(NC(=O)Nc3ccc(C(F)(F)F)cc3)ccc2O1 | active |
| O=C(C[C@H]1C[C@H]2c3cc(NC(=O)Cc4ccncc4)ccc3O[C@H]2[C@H](CO)O1)NCc1cccc(F)c1 | inactive |
| COc1ccc(S(=O)(=O)Nc2ccc3c(c2)C(=O)N([C@@H](C)CO)C[C@@H](C)[C@@H](CN(C)C(=O)CCC(F)(F)F)OCCCC[C@@H](C)O3)cc1 | inactive |
| S=C(NCCCc1cnc[nH]1)NCCCN(Cc1ccc(Cl)c(Cl)c1)c1ccc(Br)cn1 | active |
| CC(=O)N(C)C[C@H]1Oc2ncc(C#C[C@@H](C)O)cc2C(=O)N([C@H](C)CO)C[C@@H]1C | inactive |
| NNC(=O)c1cccc(C(F)(F)F)n1 | inactive |
| CCC(=O)N(C)C[C@@H]1Oc2ncc(C#C[C@@H](C)O)cc2C(=O)N([C@H](C)CO)C[C@@H]1C | inactive |
| Cc1ccc(S(=O)(=O)Nc2ccc3c(c2)C(=O)N([C@H](C)CO)C[C@H](C)[C@H](CN(C)CC2CCCCC2)OCCCC[C@H](C)O3)cc1 | active |
| C[C@@H]1CN([C@H](C)CO)C(=O)Cc2cc(NC(=O)Nc3ccccc3)ccc2O[C@@H]1CN(C)Cc1ccc(Oc2ccccc2)cc1 | active |
| COc1ccc(NC(=O)Nc2ccc3c(c2)C(=O)N([C@@H](C)CO)C[C@@H](C)[C@@H](CN(C)C(=O)C2CCCCC2)OCCCC[C@H](C)O3)cc1 | inactive |
